Bioassay records as filed in PubChem BioAssay.
PLK1 PBD inh – inhibitors of human PLK1 polo-box domain binding; P53350; Plk1 PBD binding of FITC phosphopeptide, fluorescence polarization; Potency, µM, hits mostly inhibitors; 360,000 compounds, 2.8% hits; note: series mostly up to about 57 µM; nearly all actives have a fitted effect of over 65% in size
HP1b chromo inh – HP1-beta chromodomain-methylated histone interaction inhibition | P83916 | AlphaScreen HP1-beta / biotin-H3K9me3 peptide binding | Potency, µM (highest dose often 114 µM), actives largely listed as inhibitors | 390,000 compounds, 0.56% hits | AID 540317; note: nearly all actives have a fitted effect of over 70% in size
Target sequence (P83916 whole entry, looked up): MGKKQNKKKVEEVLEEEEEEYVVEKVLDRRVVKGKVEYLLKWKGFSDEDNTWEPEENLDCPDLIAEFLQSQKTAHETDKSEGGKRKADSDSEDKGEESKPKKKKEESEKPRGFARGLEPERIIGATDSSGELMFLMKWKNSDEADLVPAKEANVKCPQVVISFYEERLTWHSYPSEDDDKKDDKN
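Compound inhibition of the preformed complex between 50 nM HP1-beta and 50 nM biotinylated H3K9me3 peptide was read by AlphaScreen. Buffer was PBS pH 7.4 with 0.01% Tween-20. Incubations ran 30 min at room temperature, with 10 ug/mL donor/acceptor beads.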
Sfp PPTase inh – Sfp phosphopantetheinyl transferase inhibition. Q9F4F7. Potency, µM, actives largely listed as inhibitors. 310,000 compounds, 3.5% hits. Biochemical Sfp PPTase activity, qHTS;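 note: the enzyme is Sfp with the accession as filed and its product quenches rhodamine fluorescence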
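Compounds were incubated with enzyme (final 15 nM) for 15 min at room temperature before substrate addition started the reaction. Fluorescence at 525 nm excitation, 598 nm emission was recorded immediately and after 30 minutes.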
BAZ2B inh – inhibitors of human BAZ2B bromodomain; Potency, µM (top dose mostly 114 µM), hits mostly inhibitors; AID 504333; AlphaScreen BAZ2B-H3K14Ac peptide displacement; 360,000 compounds, 4.4% hits; Q9UIF8; note: nearly all actives have a fitted effect of over 60% in size
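Compounds, titrated to a top concentration of 110 uM, were incubated 30 min at room temperature with preformed BAZ2B/acetyl-K14 H3 peptide complex (50 nM each). Proximity signal was measured by AlphaScreen after 20 min with beads.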
JMJD2A Tudor – blocks the human JMJD2A Tudor domain | O75164 | AlphaScreen JMJD2A-Tudor / H3K4me3 peptide binding | 390,000 compounds, 4.4% hits | Potency, µM (doses to about 114 µM), usual class: inhibitors; note: nearly all actives have a fitted effect of over 50% in size
G9a inh – G9a (human) methyltransferase inhibition | Q96KQ7 | G9a H3K9 monomethylation, AlphaScreen, 2 h | Potency, µM (titrated, usually from 102 µM), hits mostly inhibitors | 350,000 compounds, 8.8% hits | AID 504332; note: nearly all actives have a fitted effect of over 75% in size
Target sequence (Q96KQ7 913-1193 limits assumed): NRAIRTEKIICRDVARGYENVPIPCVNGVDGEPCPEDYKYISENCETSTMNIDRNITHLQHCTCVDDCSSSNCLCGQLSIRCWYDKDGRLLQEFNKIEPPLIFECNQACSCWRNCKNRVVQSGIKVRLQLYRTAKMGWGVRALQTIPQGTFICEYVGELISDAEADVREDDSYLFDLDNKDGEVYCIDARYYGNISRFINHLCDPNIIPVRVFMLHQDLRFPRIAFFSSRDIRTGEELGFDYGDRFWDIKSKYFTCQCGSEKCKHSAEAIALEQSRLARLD
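G9a (20 nM) was preincubated 15 min with compound, then reacted 2 h at room temperature with 500 nM biotin-H3K9 peptide and 20 µM SAM. Monomethyl-H3K9 detected by AlphaScreen using anti-H3K9me1 antibody.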
Of the large screens only hits and unclear results are named; the others gave an inactive call. Rows were chosen to be rich in hits. Some 12% of all compounds tested hit in one or more screens of this group. Calls come from the whole dose curve; as a rule, active = well fitted curve in the direction sought with a large enough effect; inconclusive = small, poorly fitted or top-dose-only effect, or another doubt; inactive = no such curve, though single readings can be large; an effect the other way counts as inactive or inconclusive.

O=c1c(CCc2ccccc2)nc2cnc(Oc3cccc(Cl)c3)nc2n1C[C@H]1CCCO1	none (no result: PLK1 PBD inh, HP1b chromo inh, BAZ2B inh, JMJD2A Tudor)
COc1ccc(C2C=C(c3ccc(F)cc3)NC(=S)N2)cc1OC (centres undefined)	HP1b chromo inh inconclusive, BAZ2B inh inconclusive, G9a inh 45µM
CCc1nc2nc(C)c(NS(=O)(=O)c3ccc(F)c(C)c3)c(=O)n2[nH]1	none (no result: PLK1 PBD inh, Sfp PPTase inh)
O=C(NN=C1CCCC1)c1cc(O)cc(O)c1	HP1b chromo inh inconclusive, BAZ2B inh 79µM, JMJD2A Tudor inconclusive (no result: G9a inh)
CC1(C(=O)NCc2ccccc2)Cc2c(-c3ccc4c(c3)OCO4)ccnc2O1 (centres undefined)	none (no result: HP1b chromo inh, Sfp PPTase inh, BAZ2B inh, JMJD2A Tudor, G9a inh)
COc1ccc(CC(=O)NCCc2ccc3c(c2)OCO3)cc1OC	none (no result: HP1b chromo inh, Sfp PPTase inh, BAZ2B inh, JMJD2A Tudor, G9a inh)
O=[N+]([O-])c1cccnc1SCc1c(F)cccc1Cl	BAZ2B inh inconclusive (no result: G9a inh)
COc1ccc2cc(C(c3nnnn3CCc3ccccc3)N3CCCC(C)C3)c(=O)[nH]c2c1 (centres undefined)	JMJD2A Tudor inconclusive, G9a inh 45µM
COc1ccc(NC(=S)Nc2ccccn2)cc1	G9a inh 40µM
Cc1ccc(C)n1-c1ccc(C(=O)N/N=C/c2ccncc2)cc1	PLK1 PBD inh inconclusive, HP1b chromo inh inconclusive, JMJD2A Tudor 79µM (no result: BAZ2B inh)
CCCOc1cccc(C2/C(=C(/O)c3ccc4c(c3)CC(C)O4)C(=O)C(=O)N2CCN2CCOCC2)c1 (centres undefined)	G9a inh 50µM
O=C1Nc2cc(C(=O)NCCCN3CCCC3)ccc2S/C1=C/c1cccc(Cl)c1	none (no result: HP1b chromo inh, Sfp PPTase inh, BAZ2B inh, JMJD2A Tudor, G9a inh)
Cc1cc(C)c(NC(=O)CCCn2c(=O)oc3ccccc32)c(C)c1	none (no result: Sfp PPTase inh)
Cc1cccc(N2CCN(C(=O)Cn3cccc3)CC2)c1C	BAZ2B inh inconclusive, JMJD2A Tudor inconclusive, G9a inh 50µM
COc1ccc(C[C@@H]2OC3(C=CC(=O)C=C3)O[C@H]2Cc2ccc(OC)cc2)cc1	PLK1 PBD inh inconclusive (no result: Sfp PPTase inh, BAZ2B inh, G9a inh)
Cc1ccc(/C=N/NC(=O)c2ccccn2)o1	Sfp PPTase inh 56µM, G9a inh inconclusive
Cc1ccc(NC(=O)CSc2ncc3c(n2)-c2ccccc2N(Cc2cccc(F)c2)S3(=O)=O)cc1F	none (no result: PLK1 PBD inh, Sfp PPTase inh)
CCN1CCN(c2cc(=O)n(-c3cc(Cl)ccc3C)c(=O)[nH]2)CC1	G9a inh 50µM
Cc1cccc(C)c1OCc1nnc(SCC(=O)Nc2ccc(N3CCOCC3)cc2)o1	none
Cc1ccc(N2C(=O)CS(=O)(=O)C23C(=O)Nc2ccccc23)cc1C (centres undefined)	G9a inh 16µM (no result: PLK1 PBD inh, Sfp PPTase inh)
O=S(=O)(Nc1ccc(NS(=O)(=O)c2ccccc2)c2ccccc12)c1ccccc1	none (no result: HP1b chromo inh, Sfp PPTase inh, BAZ2B inh, JMJD2A Tudor, G9a inh)
CCN1C(=O)[C@@H]2[C@@H](c3ccc(-c4ccc(C(C)=O)cc4)cc3)N3CCCC[C@@]3(C(=O)OC)[C@@H]2C1=O	none (no result: Sfp PPTase inh)
O=[N+]([O-])c1ccc(Sc2ccc(Cl)c(Cl)c2)nc1	BAZ2B inh 22µM, JMJD2A Tudor inconclusive, G9a inh inconclusive
Oc1c(C(c2ccc(F)cc2)N2CCCC2)sc2nc(-c3ccco3)nn12 (centres undefined)	G9a inh 13µM (no result: PLK1 PBD inh, Sfp PPTase inh)
CCc1nnc(NC(=O)c2nc(S(=O)(=O)Cc3cccc(C)c3)ncc2Cl)s1	PLK1 PBD inh 27µM, Sfp PPTase inh 56µM, BAZ2B inh inconclusive, JMJD2A Tudor 2.8µM, G9a inh 45µM
Cc1oc(C)c(C(=O)Nc2ccccc2)c1C	none (no result: PLK1 PBD inh, HP1b chromo inh, BAZ2B inh, JMJD2A Tudor, G9a inh)
CC(C)(C)c1ccc(/C=C/C(=O)c2ccc(NC3=NCCCS3)cc2)cc1	Sfp PPTase inh inconclusive, BAZ2B inh inconclusive, JMJD2A Tudor inconclusive, G9a inh 40µM
O=C(Nc1ccc(F)cc1)C(c1ccncc1)N1CCN(c2cccc(C(F)(F)F)n2)CC1 (centres undefined)	none (no result: HP1b chromo inh, Sfp PPTase inh, BAZ2B inh, JMJD2A Tudor, G9a inh)
CC1Oc2ccccc2OC1(O)c1ccc2ccccc2n1 (centres undefined)	JMJD2A Tudor inconclusive
CN1CCc2c(sc(N)c2C(=O)O)C1	PLK1 PBD inh inconclusive, Sfp PPTase inh 28.2µM, G9a inh 28.2µM
COc1ccc(CNC(=O)CN(C(=O)CCC(=O)Nc2nccs2)c2ccc3c(c2)OCO3)cc1	none
O=[N+]([O-])c1ccc(-c2cnc[nH]2)cc1	BAZ2B inh inconclusive (no result: G9a inh)
OCCN(Cc1ccccc1)Cc1ccccc1O	HP1b chromo inh 79µM, BAZ2B inh 56µM, JMJD2A Tudor inconclusive, G9a inh 10µM
O=C1OCCC1Sc1nnc(-c2ccccc2)o1 (centres undefined)	none
CCOc1ccc(S(=O)(=O)N2CCOCC2)cc1NC(=O)C1CSC2(C)CCC(=O)N12 (centres undefined)	G9a inh 45µM (no result: Sfp PPTase inh)
c1ccc(-c2ccncn2)cc1	none (no result: Sfp PPTase inh, BAZ2B inh, G9a inh)
C=CCSC1=N/C(=C\c2ccc3c(c2)OCO3)C(=O)S1	none
CCN(CC)Cc1c(O)ccc2c(-c3ccccc3)cc(=O)oc12	none
CC(C)C[C@H](NC(=O)[C@H](CC(C)C)NC(=O)[C@H](CCC(N)=O)NC(=O)[C@H](CO)NC(=O)[C@@H]1CCCN1C(=O)[C@H](CO)NC(=O)[C@H](CO)NC(=O)[C@@H](NC(=O)[C@H](Cc1cnc[nH]1)NC(=O)[C@H](CCC(=O)O)NC(=O)[C@H](Cc1ccc(O)cc1)NC(=O)[C@H](CCCCN)NC(=O)[C@H](CCC(N)=O)NC(=O)[C@H](Cc1ccc(O)cc1)NC(=O)[C@H](CC(=O)O)NC(=O)[C@@H](NC(=O)[C@@H]1CCCN1C(=O)[C@H](CC(=O)O)NC(=O)[C@H](CC(N)=O)NC(=O)[C@H](CC(=O)O)NC(=O)CNC(=O)[C@H](CC(=O)O)NC(=O)[C@@H]1CCCN1C(=O)[C@H](CCC(N)=O)NC(=O)[C@H](Cc1ccc(O)cc1)NC(=O)[C@H](C)NC(=O)[C@H](Cc1c[nH]c2ccccc12)NC(=O)[C@H](Cc1ccccc1)NC(=O)[C@@H](NC(=O)[C@@H](N)CO)[C@@H](C)O)[C@@H](C)O)[C@@H](C)O)C(=O)N[C@@H](C)C(=O)N1CCC[C@H]1C(=O)NCC(=O)N[C@@H](CC(=O)O)C(=O)N[C@@H](Cc1ccc(O)cc1)C(=O)O	none (no result: PLK1 PBD inh, HP1b chromo inh, BAZ2B inh, JMJD2A Tudor, G9a inh)
N#C/C(=N/Nc1ccc([N+](=O)[O-])cc1)C(=N)N1CCCCC1	HP1b chromo inh inconclusive, BAZ2B inh 35µM, JMJD2A Tudor 56µM, G9a inh inconclusive
Cc1cc(/C=C2\SC(=O)NC2=O)c(C)n1-c1ccc(N2CCOCC2)cc1	none (no result: G9a inh)
COc1cc(C)c(Cl)cc1S(=O)(=O)NCCc1c(C)[nH]c2ccccc12	BAZ2B inh 32µM, JMJD2A Tudor inconclusive (no result: PLK1 PBD inh, Sfp PPTase inh)
Cc1ccc2[nH]c(=O)c(C(c3nnnn3CCc3ccccc3)N3CCOCC3)cc2c1 (centres undefined)	G9a inh 7.9µM
Cc1ccc2nc(Cl)c3cc(C(=O)NCCCN(C)Cc4ccccc4)sc3c2c1	BAZ2B inh 22µM, JMJD2A Tudor inconclusive, G9a inh inconclusive (no result: PLK1 PBD inh, Sfp PPTase inh)
Cc1cc(=O)[nH]c(SCC(=O)Nc2ncc(S(=O)(=O)c3ccc([N+](=O)[O-])cc3)s2)n1	HP1b chromo inh inconclusive, G9a inh 45µM
COc1cc(C(=O)Nc2ccccc2NC(=O)c2cc(OC)c(OC)c(OC)c2)cc(OC)c1OC	none
COc1ccc(CNc2cccnc2)c(OC)c1OC	none (no result: Sfp PPTase inh, BAZ2B inh, G9a inh)
N#C/C(=C/c1ccc(-c2cc(C(=O)O)cc(C(=O)O)c2)o1)c1nc2ccccc2s1	Sfp PPTase inh 56µM, BAZ2B inh 56µM, G9a inh 11µM (no result: PLK1 PBD inh, HP1b chromo inh, JMJD2A Tudor)
CCOc1ccc(CCNC(=O)c2oc3c(c2C)-c2[nH]ncc2CC3)cc1OCC	G9a inh 45µM
CCOC(=O)c1[nH]cnc1C(=O)Nc1ccc(C)cc1	G9a inh inconclusive
CCOC(=O)CCc1c(C)c2cc3c(c(C)c2oc1=O)OCN(CCc1ccccc1OC)C3	none (no result: PLK1 PBD inh, Sfp PPTase inh)
COc1cc2nc(N(CCN(C)C)C(=O)c3ccc(S(=O)(=O)N(C)CC4CCCO4)cc3)sc2cc1OC (centres undefined)	BAZ2B inh inconclusive, G9a inh 32µM
